Inconclusive results are not listed. Where a call stands in place of a potency, no number is given. The source made the active and inactive calls. Calls follow the shape of the dose curve; as a rule, active = well fitted cell-killing curve with a large enough effect; inconclusive = small, poorly fitted or top-dose-only effect; inactive = flat fitted curve, though single readings scatter. Starred links: 1 amine or outer side, 2 acyl side, 3 side chain; linkers in the order of their positions; H or OH if unused. Positions of bridges follow the written chain, without caps; N, C: chain ends. Non-standard residues stand in square brackets, D forms with d. Residues, ends and D or L forms follow the SMILES beside them. ξ: configuration not given here. *: point of attachment. X3 = C[C@@H](Oc1ccc([C@H](N[*:1])C(=O)[*:2])cc1)[C@]1(/C=C\C(=O)[*:3])CO1; d(aIle) = CC[C@H](C)[C@@H](N)C(=O)O; X2 = CC(C)[C@@H](O)C(C)C(=O)*; ξNMeF = CNC(Cc1ccccc1)C(=O)O; ξT = CC(O)C(N)C(=O)O; ξS = NC(CO)C(=O)O
Potency is read from the fitted curve at half-maximal effect.

A short description of the experiment: SW1088 Cancer Cell Toxicity qHTS against the NCATS CANVASS Library (AID 1347350). Also: nearly all actives have a fitted effect of over 75% in size. As to conditions: SW1088 viability, CellTiter-Glo luminescence, 72 h; series mostly up to 38.3 µM. The source says: Natural products and their derivatives continue to be wellsprings of nascent therapeutic potential. However, many laboratories have limited resources for biological evaluation, leaving their previously isolated or synthesized compounds largely or completely untested. To address this issue, the Canvass library of natural products was assembled (https://tripod.nih.gov/canvass), in collaboration with academic and industry researchers, for quantitative high-throughput screening (qHTS) across a diverse set of cell-based and biochemical assays. The pure (>85% purity by liquid chromatography/mass spectrometry [LC/MS]) Canvass library of 346 natural products were submitted by 45 academic laboratories and companies around the world. We collected pure natural products to circumvent deconvolution and structure elucidation due to time and resource limitations. The library was formatted into 1536-well plates and evaluated in 50 qHTS (in an 11-pnt concentration series) bioassays with broad scope of disease-relevant mechanisms. The resulting data set from 50 different assays was then systematically analyzed to identify overall trends and specific natural products with interesting biological activities. Reported herein are the results of each individual qHTS and their corresponding assay protocol. National Center for Advancing Translational Sciences (NCATS), Rockville, MD National Institute of Health (NIH), Bethesda, Maryland
Cancer Cell Toxicity protocol for cell lines COV-362, OV-KATE, OV-SAHO, UWB1.289, UWB1.289-WTBRCA1, HEK-293, HPAF-II, Panc-1005, SW1088, or U-118MG. 1. In a 1536 well, white solid bottom tissue culture plates (Corning 7494), corresponding cells (COV-362, OV-KATE, OV-SAHO, UWB1.289, UWB1.289-WTBRCA1, HEK-293, HPAF-II, Panc-1005, SW1088, or U-118MG) were dispensed in each well at a final concentration of 1000 cells / well (6uL volume) using the Multidrop Combi (Thermo Fisher Scientific) dispenser. 2. The plates were incubated for 4 hours at 37 degrees C/5% CO2/95% Rh. 3. Compounds were pin transferred (~23nL volume) via Wako Pin-tool (Wako Automation, Richmond VA) equipped with a 1536 pin head. The assay plates were treated with compounds in an 11-pnt concentration series with a final concentration range of […] to 85uM. 4. Bortezomib was used as a single dose control (0.5mM column 4, rows 1 - 32) at a final concentration of 1.9uM and as a 16pnt titration (1mM; 1:2 dilution; 16-points; n = 2; column 3, rows 1 - 32) with final concentration range of 0.1nM - 3.8uM. 5. The assay plates were incubated for 72 hours at 37 degrees C/5% CO2/95% Rh. 6. 3uL CellTiter-Glo detection reagent was then added to the plates (columns 2 - 48, rows 1 - 32) and incubated at room temperature for additional 15min. 7. Luminescence signal was acquired via the ViewLux plate reader (PerkinElmer) using a clear filter, 2 second exposure and 2x binning settings.
For `C/C=C1/CN2C3CC1C1=CCC(=O)N4c5ccccc5[C@@]3(C[C@@H]2C2=C[C@H]3C5CC6N(CC[C@@]67c6ccccc6N(C2=O)[C@@H]37)C/C5=C/C)[C@H]14` (stereo not given in full), the Potency was 14.9 µM (active).
Consider `COC1C(O)C(C)OC(OC2C(Oc3cccc4c(O)c5c(=O)oc6ccc(C)c7c(=O)oc(c34)c5c67)OC(C)C(O)C2O)C1O` (stereo not given), for which the Potency entry is “inactive”.
Under `CC[C@H](C)[C@H]1NC(=O)[C@@H](NC(=O)C(C)[C@H](O)C(C)C)[C@@H](C)OC(=O)C2COC(=O)CNC(=O)/C=C\[C@]3(CO3)[C@@H](C)Oc3ccc(cc3)[C@H](NC1=O)C(=O)N(C)C(Cc1ccccc1)C(=O)NC(C(C)O)C(=O)N2` (stereo not given in full) (X2-T[d(aIle)][X3][ξNMeF][ξT][ξS]; ester 1-C; linker 3-6 via G) stands “inactive”; under `C=CC(C)(C)[C@@]12C[C@H]3C(=O)N/C(=C\c4cnc[nH]4)C(=O)N3[C@@H]1Nc1ccccc12`, “inactive”.
On to `C[N+](C)(C)CCc1c[nH]c2ccccc12`, for which the Potency entry was “inactive”.
To `CO[C@@H](/C=C/CC/C=C/C(=O)O)[C@@H](O)[C@H](C)/C=C(\C)[C@H](O)[C@H](C)C(=O)CCCC1CC(=O)NC(=O)C1` belongs “inactive”; to `C=C[C@]12C=CCN3CC[C@@]4(c5ccccc5NC(=O)[C@@H]4C1)[C@@H]32`, “inactive”; to `CCCC[C@@H](C)/C=C1/CN2CCC[C@H]2[C@@](C)(O)[C@@H]1O`, “inactive”.
To `CO[C@@]12c3c(C)cc(O)c4c(=O)occ(c34)C(=O)[C@@H]1[C@]13COC(=O)c4c(O)cc(C)c(c41)C(=O)[C@H]2[C@@H]3OC(C)=O` belongs 18.8 µM (active).
Consider `CCCC[C@@H]1CC[C@H]2CCCC(CCCO)N12` (stereo not given in full), for which the Potency entry is “inactive”.
To `C/C=C/[C@@H]1[C@H]2C[C@@H](C)CC[C@@H]2C(C)=C[C@H]1C(=O)c1c(O)c(-c2ccc(O)cc2)c[nH]c1=O` belongs 6.68 µM (active); to `C1=C2CCCN[C@H]2C2CC1[C@H]1CCCCN1C2` (stereo not given in full), “inactive”; to `c1ccc2nc3c(cc2c1)[nH]c1ccccc13`, “inactive”.
For `C[C@]12CC(O)C3[C@@H](CCC4C[C@@H](O)CC[C@@]43CO)[C@@]1(O)CC[C@@H]2C1=CC(=O)OC1` (stereo not given in full), the Potency entry was “inactive”.
To `CO[C@H]([C@@H](C)[C@H]1O[C@]1(C)C[C@H](C)/C=C/C=C(\C)[C@H]1O[C@@H](CC(=O)O)CC[C@@H]1C)[C@@H](C)O` belongs “inactive”; to `C=CC(C)(C)[C@@]12C[C@H]3C(=O)N/C(=C/c4cnc[nH]4)C(=O)N3[C@@H]1Nc1ccccc12`, “inactive”.
Under `COC1=C(C2=C(OC)C(=O)c3cc4c(c(O)c3C2=O)C(=O)O[C@H](C)C4)C(=O)c2c(cc3c(c2O)C(=O)O[C@H](C)C3)C1=O` stands 3.14 µM (active).
Under `C/C=C1/CN2CC[C@]34C(=C(C(=O)OC)[C@H]1C[C@H]23)Nc1ccccc14` stands “inactive”.
On to `CC[C@]12C=CCN3CC[C@]4(C(=C(C(=O)OC)C1)Nc1ccccc14)[C@@H]32`, for which the Potency result was “inactive”.
`CC(C)CC1C(=O)O[C@H](C(C)C)C(=O)N(C)C(CC(C)C)C(=O)O[C@@H](C(C)C)C(=O)N(C)C(CC(C)C)C(=O)O[C@H](C(C)C)C(=O)N(C)C(CC(C)C)C(=O)O[C@@H](C(C)C)C(=O)N1C` (stereo not given in full): the Potency is 5.95 µM (active).
Under `CC[C@@H]1CN2CCC3(Nc4cccc(OC)c4C3=O)[C@@H]2C[C@@H]1/C(=C\OC)C(=O)OC` (stereo not given in full) stands “inactive”; under `C=C(C)[C@H]1C(=O)c2c3c(cc4c5c(n1c24)[C@@]1(C)[C@@H](CC[C@H]2[C@](C)(/C=C/C=C(\C)C(=O)O)[C@@H](O)CC[C@@]21C)C5)C1=CC(C)(C)OC(C)(C)[C@H]1[C@@H]3O`, 5.95 µM (active); under `C/C=C(\C)C(=O)O[C@@H]1[C@@H](O)[C@@H]2O[C@H]3[C@H](O[C@@H](CCCCC)CCCCCCC(=O)CCC(=O)OC[C@@H](O2)[C@H]1OC(=O)/C=C/c1ccccc1)O[C@H](C)[C@H](OC(C)=O)[C@@H]3O`, 14.9 µM (active).
Under `O[C@H]1C=C[C@@]23CCN(Cc4cc5c(cc42)OCO5)[C@@H]3C1` stands “inactive”.
In the case of `CCCCC1CC[C@H]2CCCC(CCC)N12` (stereo not given in full), the Potency result was “inactive”.
